Sampled rows, rich in hits. Any-hit rate of the full collection: about 3.1%.
Pin1 inh – inhibitors of human Pin1. Q13526. Pin1 FP peptide displacement, HiFluor488, 10 min. Potency, µM (series often up to 115 µM), hits mostly inhibitors. actives 0.009% (n = 390,000). AID 504891; active = well fitted inhibition curve with a large enough effect in the polarisation, with a control signal flat, not every such curve was filed as active; inconclusive = small, poorly fitted or top-dose-only effect, or effect the other way, or a change in a side signal; inactive = no such curve, though single readings can be large or run the other way; the % refers to the polarisation
Target sequence (Q13526 whole entry, looked up): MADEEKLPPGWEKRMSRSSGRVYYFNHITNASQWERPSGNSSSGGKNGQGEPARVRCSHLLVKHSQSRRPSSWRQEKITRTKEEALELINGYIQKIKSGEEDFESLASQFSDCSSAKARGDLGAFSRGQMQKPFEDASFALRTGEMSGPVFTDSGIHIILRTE
ASM inhibitor – human S-ASM enzyme inhibition | placental ASM, HMU-PC fluorogenic substrate, 60 min | Potency, µM (highest dose often 57.5 µM), most hits filed as inhibitors | actives 0.006% (n = 340,000) | AID 504937
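Human placenta-derived ASM preincubated with compound 10 min at room temperature, then reacted with 9 uM (final) fluorogenic HMU-PC substrate for 60 min at 37 C. Stop solution raises pH to 10; fluorescence read at Ex 386/Em 447 nm.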
VDR inhibitor – vitamin D3 receptor (human) inhibition. Potency, µM, hits mostly inhibitors. VDR-SRC2-3 peptide fluorescence polarization, 2 h. P11473. AID 504847. actives 0.93% (n = 400,000)
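Signal is fluorescence polarization, reporting how far test compounds block the interaction of VDR with the SRC2-3 coregulator peptide after a 2 h room-temperature incubation.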
TDP1 inh – TDP1 (human) enzyme inhibition. recombinant TDP1, AlphaScreen DNA substrate cleavage. Q9NUW8. actives 0.28% (n = 350,000). Potency, µM (doses to about 130 µM), usual class: inhibitors; also: nearly all actives have a fitted effect of over 40% in size
Target sequence (Q9NUW8 whole entry, looked up): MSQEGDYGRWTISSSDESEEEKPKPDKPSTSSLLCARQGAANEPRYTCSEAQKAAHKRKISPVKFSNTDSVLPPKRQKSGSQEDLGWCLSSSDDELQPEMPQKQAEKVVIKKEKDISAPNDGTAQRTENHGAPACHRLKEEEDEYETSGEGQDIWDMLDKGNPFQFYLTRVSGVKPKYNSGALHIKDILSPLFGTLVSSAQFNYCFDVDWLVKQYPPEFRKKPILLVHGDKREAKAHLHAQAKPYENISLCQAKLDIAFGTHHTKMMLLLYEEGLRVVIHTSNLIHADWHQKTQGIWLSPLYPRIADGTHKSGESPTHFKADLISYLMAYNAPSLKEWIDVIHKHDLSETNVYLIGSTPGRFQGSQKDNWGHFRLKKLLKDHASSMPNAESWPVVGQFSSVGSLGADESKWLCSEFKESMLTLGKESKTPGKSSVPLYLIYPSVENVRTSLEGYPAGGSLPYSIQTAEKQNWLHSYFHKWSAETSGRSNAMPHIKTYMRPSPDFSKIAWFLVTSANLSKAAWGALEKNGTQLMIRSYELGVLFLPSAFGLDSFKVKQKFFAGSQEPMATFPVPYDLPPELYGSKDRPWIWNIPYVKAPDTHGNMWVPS
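E. coli-derived human Tdp1, 1 nM final. Cpd preinc 15 min RT; substrate 15 nM final, 5 min RT; AS bead mix 10 ug/ml final, 10 min RT. Signal loss = tyrosine-FITC cleavage. No-enzyme wells = max signal.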
PLK1 PBD block – blocks phosphopeptide binding to human PLK1 polo-box domain. P53350. Plk1 PBD binding of FITC phosphopeptide, fluorescence polarization. Potency, µM, most hits filed as inhibitors. actives 2.8% (n = 360,000). AID 720504; also: series mostly up to about 57 µM; nearly all actives have a fitted effect of over 65% in size
Tb PFK inh – T. brucei PFK enzyme inhibition; O15648; T. brucei PFK, ADP-Glo luminescence; Potency, µM (top dose mostly 57.5 µM), hits mostly inhibitors; actives 0.17% (n = 330,000); AID 485367; also: nearly all actives have a fitted effect of over 60% in size
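Luminescent ADP detection (ADP-Glo, two-step: ATP depletion then ADP-to-ATP conversion for luciferase) reported PFK activity after 45 min room-temperature reaction of 1.25 nM enzyme with 0.5 mM F6P and 0.1 mM ATP at pH 8.0.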
VDR confirm – confirmation of human vitamin D receptor inhibitors. Potency, µM, most hits filed as inhibitors. VDR-coactivator inhibition assay, qHTS confirmation. AID 602199. shares compounds with VDR inhibitor. actives 89% (n = 840)
VDR FP fluor – VDR (human) coactivator binding inhibition, fluorescein polarization. VDR-coactivator binding, fluorescein fluorescence polarization. actives 48% (n = 840). AID 602200. shares compounds with VDR inhibitor. Potency, µM (highest dose often 57.1 µM), actives largely listed as inhibitors
VDR bla reporter – confirmation of human vitamin D receptor inhibitors in reporter cells. shares compounds with VDR inhibitor. VDR beta-lactamase reporter cells, FRET ratio; cells co-treated with VDR agonist LG190178. Potency, µM (doses to about 46.1 µM), most hits filed as inhibitors. actives 23% (n = 840)
VDR cytotox – counter-screen for vitamin D receptor inhibitors: cytotoxicity | shares compounds with VDR inhibitor | cytotoxicity counter-screen, cell viability, qHTS | Potency, µM (highest dose often 48.3 µM), usual class: cytotoxic | actives 18% (n = 840) | AID 602204; also: nearly all actives have a fitted effect of over 75% in size
Each line names hits and unclear results; the compound was inactive in the other large screens (follow-up assays come after a bar, where shown). Unless noted, calls follow the shape of the dose curve; as a rule, active = well fitted curve in the direction sought with a large enough effect; inconclusive = small, poorly fitted or top-dose-only effect, or another doubt; inactive = no such curve, though single readings can be large; an effect the other way counts as inactive or inconclusive.

NC(=O)COc1ccc(/C=C2\C(=O)ON=C2c2ccccc2)cc1	VDR inhibitor inconclusive, PLK1 PBD block 2.1µM | VDR confirm 8.9 | VDR FP fluor 13µM | VDR bla reporter inconclusive | VDR cytotox inconclusive
COc1cc(C(Nc2ccccn2)c2ccc3ccc(C)nc3c2O)cc(OC)c1O (stereo not drawn)	Pin1 inh inconclusive, VDR inhibitor 17.8µM, PLK1 PBD block 2.38µM, Tb PFK inh inconclusive | VDR confirm 7.52 | VDR FP fluor 5.01µM | VDR bla reporter inconclusive | VDR cytotox inconclusive
O=C(c1ccccc1)N1CCc2cc(CNS(=O)(=O)c3ccccc3Cl)ccc21	none (no result: ASM inhibitor, PLK1 PBD block, Tb PFK inh)
COc1ccc(/C=C2\C(=O)N(c3c(Cl)cc(Cl)cc3Cl)N=C2NC(=O)c2cccc([N+](=O)[O-])c2)cc1	VDR inhibitor inconclusive, PLK1 PBD block 0.75µM (no result: Pin1 inh) | VDR confirm 2.8 | VDR FP fluor 1.3µM | VDR bla reporter inconclusive | VDR cytotox inactive
CC(=O)c1ccc(N=C2C(=O)Nc3ccccc32)cc1	VDR inhibitor 4µM, PLK1 PBD block inconclusive (no result: TDP1 inh) | VDR confirm 3.4 | VDR FP fluor 3.5µM | VDR bla reporter inactive | VDR cytotox inactive
COc1ccc(C2Nc3ccccc3C(=O)N2Cc2ccccc2C(F)(F)F)cc1COc1ccc(NC(C)=O)cc1 (stereo not drawn)	none (no result: ASM inhibitor, VDR inhibitor, PLK1 PBD block, Tb PFK inh)
COc1ccc(/C=C/C(=O)c2ccc([N+](=O)[O-])o2)cc1OC	VDR inhibitor 18µM, PLK1 PBD block inconclusive (no result: TDP1 inh) | VDR confirm 3.5 | VDR FP fluor 3.5µM | VDR bla reporter 3.3µM | VDR cytotox 17µM
Cc1ccc2nc3n(c2c1)CCCN3	none
O=C(Cc1ccccc1)NNC(=O)Cc1ccccc1	none
O=C(O)CCNc1ccc(NCCC(=O)O)c2c1C(=O)c1ccccc1C2=O	Pin1 inh inconclusive, VDR inhibitor 7.1µM, PLK1 PBD block inconclusive, Tb PFK inh inconclusive (no result: TDP1 inh) | VDR confirm 7.5 | VDR FP fluor inactive | VDR bla reporter inactive | VDR cytotox inconclusive
COc1ccc(/C=C/C(=O)c2ccccn2)cc1	VDR inhibitor 39.8µM | VDR confirm 33.6 | VDR FP fluor inconclusive | VDR bla reporter inactive | VDR cytotox inactive
Cc1ccnc(NC(c2cc(C)ccc2O)c2ccc3cccnc3c2O)c1 (stereo not drawn)	VDR inhibitor 15.8µM (no result: ASM inhibitor, TDP1 inh, PLK1 PBD block, Tb PFK inh) | VDR confirm 12.6 | VDR FP fluor 11.2µM | VDR bla reporter inconclusive | VDR cytotox inactive
O=C1CCC(c2ccccc2)c2ccccc21 (stereo not drawn)	none (no result: TDP1 inh, Tb PFK inh)
Cc1cc(O)c(C(=O)/C=C/c2cccc([N+](=O)[O-])c2)c(=O)o1	Pin1 inh inconclusive, PLK1 PBD block inconclusive (no result: TDP1 inh)
Cc1cccc(NC(=O)CCCN2C(=O)c3cccc4cccc(c34)C2=O)c1	ASM inhibitor inconclusive
COC(=O)[C@H](C)NC(=O)c1cc2c(cn1)[nH]c1ccccc12	VDR inhibitor 22µM, PLK1 PBD block 1.3µM (no result: TDP1 inh) | VDR confirm 3.4 | VDR FP fluor inconclusive | VDR bla reporter inactive | VDR cytotox inactive
COc1ccc(/C=C2\C(=O)ON=C2c2ccccc2)cc1OC	VDR inhibitor 35µM, PLK1 PBD block 3µM (no result: TDP1 inh) | VDR confirm 19 | VDR FP fluor inconclusive | VDR bla reporter inactive | VDR cytotox inactive
O=C(Nc1nc(-c2ccccn2)cs1)c1cc(Cl)ccc1[N+](=O)[O-]	VDR inhibitor 79.4µM, PLK1 PBD block 9.47µM | VDR confirm 23.8 | VDR FP fluor inactive | VDR bla reporter inactive | VDR cytotox inactive
CCCCC(=O)Nc1ccc(C2C(=O)c3ccccc3C2=O)cc1	none (no result: TDP1 inh, Tb PFK inh)
CC(C)CCNC(=O)c1ccc2c(c1)N(Cc1ccccc1F)C(=O)c1ccccc1S2=O (stereo not drawn)	none (no result: ASM inhibitor, PLK1 PBD block, Tb PFK inh)
CCN(CC)S(=O)(=O)c1cc(NC(=O)c2ccc3c(c2)NC(=O)C(C)S3)ccc1C (stereo not drawn)	VDR inhibitor 79µM, PLK1 PBD block 8.4µM | VDR confirm 21 | VDR FP fluor inconclusive | VDR bla reporter inconclusive | VDR cytotox inconclusive
CSc1ccc(C2c3c(-c4ccccc4O)n[nH]c3C(=O)N2Cc2ccncc2)cc1 (stereo not drawn)	none (no result: ASM inhibitor, PLK1 PBD block, Tb PFK inh)
Cc1oc2c(c1C(=O)c1ccccc1)C(=O)C(=O)c1ccccc1-2	Pin1 inh inconclusive, VDR inhibitor inconclusive, PLK1 PBD block inconclusive | VDR confirm 2.5 | VDR FP fluor 3.2µM | VDR bla reporter 21µM | VDR cytotox 3.4µM
CC(=O)Nc1cccc(C(=O)/C=C/c2ccc(C)cc2)c1	VDR inhibitor 25µM | VDR confirm 21 | VDR FP fluor inconclusive | VDR bla reporter inconclusive | VDR cytotox inconclusive
COc1ccc(NC(=O)/C(Cl)=C(/Cl)S(=O)Cc2ccccc2)cn1 (stereo not drawn)	VDR inhibitor 14µM, PLK1 PBD block 2.1µM | VDR confirm 4.2 | VDR FP fluor inconclusive | VDR bla reporter inconclusive | VDR cytotox inconclusive
CCCC(=O)NC(=S)Nc1ccc(N2CCN(C(=O)c3cccs3)CC2)cc1	none
Cc1ccc(OCc2ccc(C(=O)O)o2)cc1C	none (no result: TDP1 inh)
CCOC(=O)C1=C(Cc2ccc(OC)cc2)C(=O)c2ccccc2C1=O	Pin1 inh inconclusive, VDR inhibitor 7.9µM, PLK1 PBD block 12µM | VDR confirm 0.71 | VDR FP fluor inconclusive | VDR bla reporter 23µM | VDR cytotox inconclusive
CC#CCN1c2ccccc2[C@]23C[C@@H](C(=O)OC)N(S(=O)(=O)c4ccc5c(c4)OCCN5C)C2=NC(C(=O)OC)=C(C(=O)OC)[C@H]13	none (no result: Pin1 inh, ASM inhibitor, VDR inhibitor, PLK1 PBD block, Tb PFK inh)
COc1ccc(C)cc1N1C(=N)/C(=C2/Nc3ccccc3S2)C(c2ccccc2)C1=O (stereo not drawn)	VDR inhibitor inconclusive, PLK1 PBD block inconclusive | VDR confirm 10 | VDR FP fluor 8.91µM | VDR bla reporter inactive | VDR cytotox inactive
O=C(O)c1cccc(CN2C(=O)S/C(=C/c3cccc([N+](=O)[O-])c3)C2=O)c1	VDR inhibitor 20µM, PLK1 PBD block inconclusive | VDR confirm 17.8 | VDR FP fluor 22.4µM | VDR bla reporter inactive | VDR cytotox inactive
Oc1c(C(c2ccccc2)N2CCOCC2)ccc2ccccc12 (stereo not drawn)	VDR inhibitor 20µM, PLK1 PBD block 1.2µM (no result: TDP1 inh, Tb PFK inh) | VDR confirm 4.7 | VDR FP fluor 3.2µM | VDR bla reporter inactive | VDR cytotox inconclusive
CC(C)Cn1c(-c2ccccc2Cl)nc2ccccc21	none (no result: ASM inhibitor, PLK1 PBD block, Tb PFK inh)
O=C(Cn1cc(CNCc2ccccc2)nn1)Nc1cc(C(F)(F)F)ccc1Cl	none (no result: ASM inhibitor, VDR inhibitor, PLK1 PBD block, Tb PFK inh)
COc1ccccc1N1CCN(C(=O)C(=O)c2cn(CC(=O)N3CCOCC3)c3ccccc23)CC1	none
